Assay outcomes (PubChem BioAssay)
Rows were chosen to be rich in hits. Some 12% of all compounds tested hit in one or more screens of this group.
JMJD2A Tudor inh – JMJD2A Tudor domain (human) inhibition; 4.4% of 390,000 active; AlphaScreen JMJD2A-Tudor / H3K4me3 peptide binding; O75164; Potency, µM (titrated, usually from 114 µM), without a hit: top-dose activity change, negative = inhibition, usual class: inhibitors; note: % is set by controls: 0 for no effect and ±100 for the full control effect; nearly all actives have a fitted effect of over 50% in size
BAZ2B inh – blocks human BAZ2B; Q9UIF8; Potency, µM (series often up to 114 µM), for inactives: top-dose activity change, negative = inhibition, most hits filed as inhibitors; 4.4% of 360,000 active; AID 504333; AlphaScreen BAZ2B-H3K14Ac peptide displacement; note: % is set by controls: 0 for no effect and ±100 for the full control effect; nearly all actives have a fitted effect of over 60% in size
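AlphaScreen displacement: compounds (up to 110uM) incubated 30 min at room temperature with a preformed 50 nM BAZ2B/50 nM biotinylated H3K14Ac peptide complex in PBS pH 7.4 with Tween-20. Donor and acceptor beads at 10 ug/mL final added, 20 min light-protected before reading.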
Sfp PPTase inh – inhibitors of Bacillus subtilis Sfp phosphopantetheinyl transferase. Q9F4F7. Biochemical Sfp PPTase activity, qHTS. Potency, µM, for the others: largest response in the series, negative = inhibition, hits mostly inhibitors. 3.5% of 310,000 active. AID 1490;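 note: the enzyme is Sfp with the accession as filed and its product quenches rhodamine fluorescence; 0% = enzyme reaction without inhibitor and -100% = no enzyme wells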
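Buffer: 50 mM Hepes-Na pH 7.6, 10 mM MgCl2, 0.01% Nonidet P-40, 0.01% BSA. Enzyme 15 nM, pre-exposed to compound 15 min; substrates then added and fluorescence change tracked over 30 min.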
HP1b binding inh – HP1-beta chromodomain-methylated histone interaction inhibition. AlphaScreen HP1-beta / biotin-H3K9me3 peptide binding. Potency, µM (titrated, usually from 114 µM), inactives show at the top dose activity change, negative = inhibition, most hits filed as inhibitors. 0.56% of 390,000 active; note: nearly all actives have a fitted effect of over 70% in size
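AlphaScreen: HP1-beta (50 nM) preformed 30 min with biotin-H3(1-18)K9me3 peptide (50 nM) in PBS pH 7.4, 0.01% Tween-20. Compound added for 30 min at RT, then streptavidin donor/nickel chelate acceptor beads (10 ug/mL) for 30 min.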
G9a inh – blocks human histone lysine methyltransferase G9a; G9a H3K9 monomethylation, AlphaScreen, 2 h; AID 504332; 8.8% of 350,000 active; Potency, µM (doses to about 102 µM), inactives show top-dose activity, negative = inhibition, most hits filed as inhibitors; Q96KQ7; note: % is set by controls: 0 for no effect and ±100 for the full control effect; nearly all actives have a fitted effect of over 75% in size
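Compounds were preincubated with 20 nM G9a for 15 min, after which biotinylated H3K9 peptide (500 nM) and SAM (20 uM) started a 2 h room-temperature reaction. Monomethylated product was quantified by antibody-based AlphaScreen chemiluminescence.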
PLK1 PBD block – PLK1 (human) polo-box domain binding inhibition | P53350 | Plk1 PBD binding of FITC phosphopeptide, fluorescence polarization | Potency, µM, without a hit: max response, negative = inhibition, most hits filed as inhibitors | 2.8% of 360,000 active; note: series mostly up to about 57 µM; % is set by controls: 0 for no effect and ±100 for the full control effect; nearly all actives have a fitted effect of over 65% in size
Numbers without * were called inactive; [ ] = another dose, or the depositor's remark. Calls come from the whole dose curve; as a rule, active = well fitted curve in the direction sought with a large enough effect; inconclusive = small, poorly fitted or top-dose-only effect, or another doubt; inactive = no such curve, though single readings can be large; an effect the other way counts as inactive or inconclusive. Potency is the fitted concentration of half-maximal effect.

Screening Cc1nc2ccc(C(=O)NC(C)(C)C)cn2c1N(C)C(=O)CCc1ccccc1 returned PLK1 PBD block -5.4%.
For Cc1ccc(-n2c(=S)[nH]c3c(oc4ccccc43)c2=O)cc1C the results were JMJD2A Tudor inh -0.3%, BAZ2B inh 10.7%, Sfp PPTase inh -14.1%, HP1b binding inh 12.4%, G9a inh 79.4µM* and PLK1 PBD block -19.2%.
Screening N#Cc1cccc(NC(=O)C2CCN(S(=O)(=O)c3ccc4[nH]c(=O)ccc4c3)CC2)c1 returned JMJD2A Tudor inh -1.9%, BAZ2B inh 0.4%, HP1b binding inh 25.5%[57 µM] and G9a inh -3.1%[59 µM].
`Oc1c(Br)cc(Br)cc1/C=N/n1c(-c2ccccc2)n[nH]c1=S` gave JMJD2A Tudor inh 39.8µM*, BAZ2B inh inconclusive, Sfp PPTase inh inconclusive, HP1b binding inh inconclusive, G9a inh 10.3%[0.501 µM] and PLK1 PBD block inconclusive.
For O=C(c1cccs1)N1N=C(c2ccc(O)cc2)CC1c1ccccc1 (centres undefined) the results were JMJD2A Tudor inh 8.6%, BAZ2B inh 0.7%, Sfp PPTase inh 17.8µM*, HP1b binding inh 19.7%, G9a inh -5.5%[59 µM] and PLK1 PBD block -5.5%.
Cc1cc(C)c(C)c(OCCOCCN2CCN(C)CC2)c1 was read as JMJD2A Tudor inh -21.3%, BAZ2B inh inconclusive, Sfp PPTase inh 1.2%, HP1b binding inh 4.1%, G9a inh inconclusive and PLK1 PBD block 0.0%.
For CCN1CCN(c2ncc3c(n2)CCN(Cc2ccc(OC(C)C)cc2)C3)CC1 the results were JMJD2A Tudor inh inconclusive, BAZ2B inh inconclusive, HP1b binding inh -11.9% and G9a inh inconclusive.
`Cc1cc(C)cc(C(N)=Nc2cccc(C#N)c2)c1` gave JMJD2A Tudor inh -15.9%, BAZ2B inh 0.8%, Sfp PPTase inh 6.7%, HP1b binding inh 58.8%, G9a inh 9.7%[2.33 µM] and PLK1 PBD block -8.1%.
CC(=O)NC1=NC(=O)/C(=C/c2cc(C)n(-c3cccc(C(=O)O)c3)c2C)S1 was read as JMJD2A Tudor inh inconclusive, BAZ2B inh 15.8µM*, Sfp PPTase inh 39.8µM*, HP1b binding inh inconclusive, G9a inh 20µM* and PLK1 PBD block -4.4%.
For CCCc1nn2c(=O)cc(COC(=O)c3ccc4c(c3)OCO4)nc2s1 the results were JMJD2A Tudor inh -21.3%, BAZ2B inh -15.0%, HP1b binding inh -14.9% and G9a inh 0.7%[59 µM].
Screening Cc1ccc(C(=O)c2coc3cc([N+](=O)[O-])c(O)c([N+](=O)[O-])c23)cc1 returned JMJD2A Tudor inh 56.2µM*, BAZ2B inh 44.7µM*, Sfp PPTase inh 39.8µM*, HP1b binding inh inconclusive, G9a inh 8.91µM* and PLK1 PBD block inconclusive.
For O=C(C(=O)N1CCCN(Cc2ccc(F)cc2)CC1)c1ccccc1 the results were PLK1 PBD block -5.9%.
For Cn1cc(SCC(=O)N2CCN(c3ccccc3)CC2)c2ccccc21 the results were JMJD2A Tudor inh inconclusive, BAZ2B inh inconclusive, Sfp PPTase inh -21.3%, HP1b binding inh -3.1%, G9a inh 39.8µM* and PLK1 PBD block -14.9%.
`O=c1c(=O)n(O)c2ccccc2n1O` gave JMJD2A Tudor inh 50.1µM*, BAZ2B inh 39.8µM*, Sfp PPTase inh 79.4µM*, HP1b binding inh 6.8%, G9a inh 10µM* and PLK1 PBD block 0.9%.
Screening O=C(Nc1cc(C(=O)N2CCCC2)ccc1N1CCCC1)c1ccccc1F returned JMJD2A Tudor inh -16.7%, BAZ2B inh -25.9%, Sfp PPTase inh 21.5%, HP1b binding inh 21.7%, G9a inh inconclusive and PLK1 PBD block -4.0%.
For CCC(C)C(NC(=O)c1ccccc1NC(=O)c1ccco1)C(=O)O (centres undefined) the results were JMJD2A Tudor inh -18.5%, BAZ2B inh -1.4%, Sfp PPTase inh 13.9%, HP1b binding inh 26.5%, G9a inh inconclusive and PLK1 PBD block -4.9%.
Nc1ccc(N=Nc2ccccc2)c(N)n1 was read as JMJD2A Tudor inh -5.0%, BAZ2B inh inconclusive, Sfp PPTase inh 9.4%, HP1b binding inh 30.6%, G9a inh 11.2µM* and PLK1 PBD block -3.6%.
Screening O=C1C(=O)N(c2ccccc2)C(c2ccccc2[N+](=O)[O-])/C1=C(\O)c1ccccc1 (centres undefined) returned JMJD2A Tudor inh -31.8%, BAZ2B inh inconclusive, Sfp PPTase inh 12.6µM*, HP1b binding inh inconclusive, G9a inh inconclusive and PLK1 PBD block -10.6%.
Screening O=C(O)Cc1nc2nc3c(c(=O)n2[nH]1)CCCC3 returned JMJD2A Tudor inh 10µM*, BAZ2B inh -2.5%, Sfp PPTase inh -21.3%, HP1b binding inh 6.9%, G9a inh inconclusive and PLK1 PBD block -1.5%.
For Cc1cc2oc(C(=O)Nc3cccc(-c4nc5ccccc5o4)c3)c(C)c2cc1Cl the results were JMJD2A Tudor inh -4.3%, BAZ2B inh -27.0%, HP1b binding inh 40.7% and G9a inh -1.3%[59 µM].
`c1ccc2c(c1)ncn2Cc1nnc2sc(-c3ccc4c(c3)OCO4)nn12` gave JMJD2A Tudor inh -33.8%, BAZ2B inh inconclusive, Sfp PPTase inh -54.9%, HP1b binding inh inconclusive and PLK1 PBD block 18.9µM*.
Screening Cc1ccc(NCc2nnc(SCC(=O)Nc3cccc(O)c3)n2CC2CCCO2)c(C)c1 (centres undefined) returned JMJD2A Tudor inh inconclusive, BAZ2B inh inconclusive, Sfp PPTase inh -9.7%, HP1b binding inh -8.0%, G9a inh 56.2µM* and PLK1 PBD block 1.5%.
Screening CCN(CC)CCNc1ccc(C)c2sc3ccc(O)cc3c(=O)c12 returned JMJD2A Tudor inh 22.4µM*, HP1b binding inh inconclusive and PLK1 PBD block 8.0%.
CC(=O)Oc1ccc(OC(C)=O)c(SCCCCCN2CCOCC2)c1 was read as JMJD2A Tudor inh -13.2%, BAZ2B inh -34.0%, Sfp PPTase inh 79.4µM*, HP1b binding inh inconclusive, G9a inh 27.5%[0.501 µM] and PLK1 PBD block -9.8%.
Screening O=C(c1ccncc1)N1CCC2(CCCN(c3ccccn3)C2)CC1 returned Sfp PPTase inh 4.2% and G9a inh 1.6%[12.7 µM].
